# Source: PubChem BioAssay
# ALOX12 inh = ALOX12 (human) lipoxygenase inhibition | purified 12hLO, xylenol orange hydroperoxide absorbance | Potency, µM (top dose mostly 108 µM), inactives show top-dose activity change, negative = inhibition, most hits filed as inhibitors | hit rate 1.1% among 580,000; also: % is scaled to controls: 0 for no effect and ±100 for the full control effect
#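 Purified human 12hLO at 150 nM in 25 mM Hepes, 0.01% Triton X-100, pH 7.0, preincubated 15 min at room temperature with compound. Reaction started with 40 uM arachidonic acid, 30 min at room temperature. Hydroperoxide measured by Fe-xylenol orange, 573/405 nm absorbance ratio.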
# BAZ2B inh = inhibitors of human BAZ2B bromodomain; Q9UIF8; AlphaScreen BAZ2B-H3K14Ac peptide displacement; Potency, µM (doses to about 114 µM), without a hit: at the highest dose activity change, negative = inhibition, most hits filed as inhibitors; hit rate 4.4% among 360,000; AID 504333; also: % is scaled to controls: 0 for no effect and ±100 for the full control effect; nearly all actives have a fitted effect of over 60% in size
#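 AlphaScreen displacement of biotin-H3(5-23)K14Ac peptide (50 nM final) from BAZ2B (50 nM final) in PBS pH 7.4, 0.01% Tween-20; complex preformed 30 min RT, then compounds (top 110 uM) 30 min RT, beads 20 min dark.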
# Sfp inh = blocks B. subtilis Sfp PPTase activity; Biochemical Sfp PPTase activity, qHTS; AID 1490; hit rate 3.5% among 310,000; Potency, µM, for the others: largest response in the series, negative = inhibition, usual class: inhibitors;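 also: the enzyme is Sfp with the accession as filed and its product quenches rhodamine fluorescence; 0% = enzyme reaction without inhibitor and -100% = no enzyme wells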
#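 After 15 min at room temperature with compound, 15 nM Sfp received 5 uM rhodamine-CoA plus 12.5 uM BHQ-2-ybbR (50 mM Hepes pH 7.6, 10 mM MgCl2). Rate came from the fluorescence difference over 30 min, ex 525/em 598 nm.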
# G9a block = blocks human histone lysine methyltransferase G9a | Potency, µM (series often up to 102 µM), without a hit: at the top dose activity, negative = inhibition, most hits filed as inhibitors | hit rate 8.8% among 350,000 | G9a H3K9 monomethylation, AlphaScreen, 2 h; also: % is scaled to controls: 0 for no effect and ±100 for the full control effect; nearly all actives have a fitted effect of over 75% in size
#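 Readings reflect AlphaScreen signal from monomethyl-H3K9 antibody detection. HMT at 20 nM; substrate b-H3K9 500 nM; cofactor SAM 20 uM; 2 h RT reaction; compounds tested as titrations in qHTS with 15 min preincubation.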
# HP1b binding inh = blocks HP1-beta chromodomain binding to methylated histone tails; AID 540317; hit rate 0.56% among 390,000; AlphaScreen HP1-beta / biotin-H3K9me3 peptide binding; P83916; Potency, µM (series often up to 114 µM), for inactives: at the highest dose activity change, negative = inhibition, actives largely listed as inhibitors; also: nearly all actives have a fitted effect of over 70% in size
#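 HP1-beta protein (50 nM final) preincubated 30 min at room temperature with biotinylated H3(1-18)K9me3 peptide (50 nM) in PBS pH 7.4, 0.01% Tween-20, then compound added for 30 min. AlphaScreen streptavidin donor/nickel chelate acceptor beads (10 ug/mL final), 30 min dark, luminescence read.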
# JMJD2A Tudor inh = inhibitors of human JMJD2A Tudor domain. O75164. AlphaScreen JMJD2A-Tudor / H3K4me3 peptide binding. Potency, µM (top dose mostly 114 µM), without a hit: top-dose activity change, negative = inhibition, hits mostly inhibitors. hit rate 4.4% among 390,000. AID 504339; also: % is scaled to controls: 0 for no effect and ±100 for the full control effect; nearly all actives have a fitted effect of over 50% in size
# Target sequence (O75164 whole entry, looked up, the tested form may be a part): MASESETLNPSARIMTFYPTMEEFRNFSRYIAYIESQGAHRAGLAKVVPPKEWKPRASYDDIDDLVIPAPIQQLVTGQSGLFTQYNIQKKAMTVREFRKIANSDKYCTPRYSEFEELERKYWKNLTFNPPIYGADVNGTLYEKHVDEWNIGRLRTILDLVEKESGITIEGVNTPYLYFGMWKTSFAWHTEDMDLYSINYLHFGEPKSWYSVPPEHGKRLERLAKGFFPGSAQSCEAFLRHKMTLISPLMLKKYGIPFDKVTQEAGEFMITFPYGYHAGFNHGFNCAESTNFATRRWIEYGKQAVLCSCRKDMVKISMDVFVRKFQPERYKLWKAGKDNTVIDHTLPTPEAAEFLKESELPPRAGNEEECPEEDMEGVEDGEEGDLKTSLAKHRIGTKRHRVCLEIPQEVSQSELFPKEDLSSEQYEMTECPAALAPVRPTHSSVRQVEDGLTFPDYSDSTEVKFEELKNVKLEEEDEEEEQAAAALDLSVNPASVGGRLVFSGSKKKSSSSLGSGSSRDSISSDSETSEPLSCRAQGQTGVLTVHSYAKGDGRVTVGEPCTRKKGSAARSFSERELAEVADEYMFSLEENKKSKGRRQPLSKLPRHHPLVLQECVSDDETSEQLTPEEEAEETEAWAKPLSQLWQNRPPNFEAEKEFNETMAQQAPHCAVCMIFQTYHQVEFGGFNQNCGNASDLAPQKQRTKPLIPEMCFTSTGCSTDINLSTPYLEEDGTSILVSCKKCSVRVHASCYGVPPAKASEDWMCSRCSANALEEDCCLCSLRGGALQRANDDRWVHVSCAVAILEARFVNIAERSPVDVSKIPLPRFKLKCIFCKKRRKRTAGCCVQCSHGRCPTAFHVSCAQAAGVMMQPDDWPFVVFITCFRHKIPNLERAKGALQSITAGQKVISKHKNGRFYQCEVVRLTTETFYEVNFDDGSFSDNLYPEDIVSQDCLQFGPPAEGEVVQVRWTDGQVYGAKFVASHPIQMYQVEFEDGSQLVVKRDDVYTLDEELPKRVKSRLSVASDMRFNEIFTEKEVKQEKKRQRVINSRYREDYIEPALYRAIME
# An asterisk follows results filed as active; u = inconclusive; x = not tested or not shown; [ ] = dose if it differs, or a comment. Sampled rows, rich in hits. Any-hit rate of the full collection: about 8.7%. Calls follow the shape of the dose curve; as a rule, active = well fitted curve in the direction sought with a large enough effect; inconclusive = small, poorly fitted or top-dose-only effect, or another doubt; inactive = no such curve, though single readings can be large; an effect the other way counts as inactive or inconclusive. Potency is read from the fitted curve at half-maximal effect.
SMILES,ALOX12 inh,BAZ2B inh,Sfp inh,G9a block,HP1b binding inh,JMJD2A Tudor inh
NS(=O)(=O)c1ccc(N2N=C(c3ccccc3)CC2c2ccccc2Br)cc1 (stereo not drawn),-10%,x,x,x,80%,6%
CCN(c1ccc(NC(=O)COC(=O)C2CCN(c3ccc(C(F)(F)F)cn3)CC2)cc1)C(C)C,36%,x,x,x,u,10µM*
Cc1ccc(NC(=O)CSCC(=O)Nc2ccc(N3CCOCC3)cc2N2CCOCC2)cc1,-6%,9%,x,50µM*,7%,-19%
CC(Sc1nnc(-c2ccco2)o1)C(=O)NCCC1=CCCCC1 (stereo not drawn),13%,-2%,8%,50µM*,44%,-5%
Cc1[nH]c2nc3ccccc3n2c(=O)c1Cc1ccc(Cl)cc1,27%,x,x,x,x,x
NC(=O)c1oc2ccccc2c1NC(=O)C1CCCCC1,-13%,13%,16%,-36%,30%,-20%
CC(C)CN1C(=O)CO[C@H](c2ccc(NC(=O)c3cccc(C#N)c3)cc2)[C@H]1CO,38%[176 µM],x,x,x,x,x
O=C(N/C(=C/c1ccc(Br)cc1)C(=O)N1CCOCC1)c1ccco1,-2%,-7%,14%,-7%,23%,3%
CCc1ccc2oc(-c3cc(NC(=O)C(C)C)ccc3O)nc2c1,11%,x,x,x,x,x
CCN1CCN(C(c2ccccc2)c2c(O)cc(C)n(Cc3ccco3)c2=O)CC1 (stereo not drawn),1%,-19%,x,u,14%[57 µM],u
Fc1ccc2[nH]c3c(N4CCN(c5ccccc5)CC4)ncnc3c2c1,-1%,40µM*,-3%,u,-10%,u
CCN1CC2=C(OC(N)=C(C#N)C2c2cccs2)/C(=C\c2cccs2)C1 (stereo not drawn),-21%,35µM*,u,45µM*,u,u
Oc1ccc(Cl)cc1CNc1ccccn1,u,6%,16%,16%,30%,-15%
Nc1[nH][nH]c(=O)c1N=Nc1cccc(Cl)c1,u,u,5%,u,-8%,u
Cc1cc(N2C(=O)C(O)=C(C(=O)c3ccco3)C2c2cccc(O)c2)no1 (stereo not drawn),u,u,-14%,u,39%,-24%
CC(OCCN1CCCC1)(c1ccc(F)cc1)c1ccc(F)cc1,u,-3%,4%,8%[59 µM],23%,89µM*
COc1cc(C(c2nnnn2C2CCCC2)N2CCc3ccccc3C2)ccc1O (stereo not drawn),u,-30%,18µM*,1.8µM*,u,u
O=C(Nc1cc(F)cc(F)c1)c1ccc(NCCc2ccccc2)c([N+](=O)[O-])c1,-21%,-26%,9%,-20%[59 µM],32%,-11%
NC(=O)c1ccsc1NC(=O)COC(=O)c1ccc(Cl)nc1,9%,17%,x,-24%,18%,-13%
O=C(NCCCN1CCOCC1)c1ccc2c(c1)N(Cc1cccc(Cl)c1)C(=O)c1ccccc1S2,u,u,x,-8%[59 µM],5%,-30%
CCOc1ccc(NC(=O)CN2CCN(CC(=O)Nc3ccccc3OCC)CC2)cc1,u,0%,x,3%[59 µM],27%[57 µM],-6%
COc1cccc(-c2csc(/C(C#N)=C/c3ccccc3C(F)(F)F)n2)c1,11%,x,x,x,x,x
O=C(CN1CCCCCC1)Nc1ccccc1,-25%,50µM*,u,4µM*,u,8.9µM*
Cc1cccc(N2CCN(C(=O)CN3C(=O)NC(C)(C)C3=O)CC2)c1C,0%,-4%,9%,x,1%,-6%
Cc1ccc2nc3[nH]c(=O)[nH]c(=O)c3c(N)c2c1,u,x,x,x,-1%[57 µM],-21%
SMILES,ALOX12 inh,BAZ2B inh,Sfp inh,G9a block,HP1b binding inh,JMJD2A Tudor inh
CC1CCN(S(=O)(=O)N2CCCC(C(=O)NCc3ccc(F)cc3)C2)CC1 (stereo not drawn),6%,-12%,5%,13%,-20%[57 µM],11µM*
CS(=O)(=O)c1ccccc1-c1nc(-c2cc(C(F)(F)F)cc(C(F)(F)F)c2)no1,4%,-4%[57.1 µM],45µM*,27%,25%,-3%
O=c1c2ccccc2cnn1Cc1n[nH]c(=S)n1-c1ccccc1,-26%,6%,u,7.9µM*,28%,25µM*
COC(=O)c1ccc(C2C(C(=O)c3ccc(C)o3)=C(O)C(=O)N2c2cc(C)on2)cc1 (stereo not drawn),u,-35%,-5%,50µM*,26%,-12%
O=C(CSc1ccc([N+](=O)[O-])cc1)Nc1cccc(S(=O)(=O)Nc2ccccc2F)c1,40µM*,-31%,45µM*,u,u,u
S=c1[nH]nc(C2CCCCC2)n1/N=C/c1cccs1,-24%,-38%,-1%,u,-21%,50µM*
Cc1ccc(CN2C(=O)C3CCCN3c3ccc(C#N)cc32)cc1 (stereo not drawn),x,-18%,4%,20µM*,x,x
C=CCCC(=O)Nc1nc(C)c(-c2csc(Nc3ccc(Cl)cc3Cl)n2)s1,u,u,-22%,7.1µM*,u,u
Cn1nnc(NC(=O)c2ccccc2F)n1,u,-3%,3%,-9%,13%,-12%
Cc1ccc(C(=O)N2CCN(CCc3ccccc3)CC2)cc1C,2%,x,x,x,x,x
COC(=O)[C@H](Cc1ccccc1)NC(=O)[C@@H](N)CC(=O)OCc1ccccc1,14%,u,x,5%[0.501 µM],-11%,u
CC(C)c1cc(C(=O)Nc2ccc(Cl)cc2)nn1C1CCS(=O)(=O)C1 (stereo not drawn),-1%,x,x,x,x,x
Cc1c2cnn(CC(=O)NCc3ccc(F)cc3)c(=O)c2c(C)n1Cc1ccccc1F,-26%,-23%,x,-1%[59 µM],37%,0%
Cc1oc(-c2nc(C#N)c(N3CCCC3)o2)cc1S(=O)(=O)N(C)C,21%,x,x,x,x,x
COc1ccc(C(C(=O)O)N2CCN(C(=O)c3ccco3)CC2)c(OC)n1 (stereo not drawn),-23%,x,x,x,x,x
CCCCn1cnc2cc(NCc3ccccc3Cl)ccc21,-30%,35µM*,x,14µM*,u,40µM*
